The text below walks through data of PubChem BioAssay AID1645853 (Buhrlage Lab, Dana-Farber Cancer Institute and Novartis …, 2021).

Hit rate of the full screen: of about 47,000 compounds, about 2,000 (4.3%) were called active. This is one part of a sample in which actives are shown more often than they occur. Cut-off read from the data, not from the text of the source: active = inhibition above about 30%; inactive = the rest.

Chain of Ubiquitin carboxyl-terminal hydrolase 8 (Homo sapiens) (P40818 whole entry, looked up): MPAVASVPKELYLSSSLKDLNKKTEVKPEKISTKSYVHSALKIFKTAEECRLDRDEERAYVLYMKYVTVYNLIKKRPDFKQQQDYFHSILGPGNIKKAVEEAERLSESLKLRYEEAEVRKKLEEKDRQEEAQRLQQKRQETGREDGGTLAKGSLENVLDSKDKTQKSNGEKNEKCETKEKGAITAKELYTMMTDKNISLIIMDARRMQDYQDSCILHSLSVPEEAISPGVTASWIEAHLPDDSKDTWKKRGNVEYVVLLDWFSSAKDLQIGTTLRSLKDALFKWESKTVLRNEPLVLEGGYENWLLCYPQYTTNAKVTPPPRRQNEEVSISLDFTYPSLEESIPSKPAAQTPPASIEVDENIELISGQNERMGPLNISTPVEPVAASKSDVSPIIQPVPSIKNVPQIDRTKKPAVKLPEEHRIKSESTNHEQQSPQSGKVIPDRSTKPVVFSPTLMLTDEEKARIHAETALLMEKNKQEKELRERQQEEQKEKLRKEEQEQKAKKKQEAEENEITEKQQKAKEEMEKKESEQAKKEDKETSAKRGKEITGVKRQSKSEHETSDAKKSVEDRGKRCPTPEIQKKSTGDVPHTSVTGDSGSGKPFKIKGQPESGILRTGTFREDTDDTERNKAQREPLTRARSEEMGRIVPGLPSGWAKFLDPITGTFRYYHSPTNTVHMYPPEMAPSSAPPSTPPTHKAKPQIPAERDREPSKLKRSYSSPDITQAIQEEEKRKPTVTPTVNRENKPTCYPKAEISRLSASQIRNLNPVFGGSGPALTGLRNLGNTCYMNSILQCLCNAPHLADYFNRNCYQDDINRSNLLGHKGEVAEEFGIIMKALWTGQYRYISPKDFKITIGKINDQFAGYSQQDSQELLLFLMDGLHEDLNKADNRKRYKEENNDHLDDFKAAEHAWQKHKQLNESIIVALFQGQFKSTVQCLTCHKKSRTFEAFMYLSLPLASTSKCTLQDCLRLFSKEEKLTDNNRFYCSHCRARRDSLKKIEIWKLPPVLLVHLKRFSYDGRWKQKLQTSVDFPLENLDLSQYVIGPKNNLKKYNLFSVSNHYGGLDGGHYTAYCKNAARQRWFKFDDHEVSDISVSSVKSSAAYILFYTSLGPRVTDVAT

The assay has as its target Ubiquitin carboxyl-terminal hydrolase 8 (Homo sapiens) (UniProt P40818). As to the kind of experiment: inhibitors of human USP8 deubiquitinase (AID 1645853). Particulars: purified USP8, Ub-rhodamine cleavage fluorescence, 30 min; at 20 µM; stronger effect = higher value.
For the molecule `COc1ccc(-c2nc3c(c(=O)c4ccccc4n3C)c(=O)n2Cc2ccco2)cc1`, the inhibition (usually the drop in the measured response relative to a control, in per cent) was 89.7% (active). Consider `CCOc1ccc(-c2noc(-c3nn(-c4cccc(OC)c4)ccc3=O)n2)cc1`, for which the inhibition is 81.8% (active). As to `COc1cc(NC(=O)CSc2nc3ccncc3[nH]2)cc(OC)c1`, the inhibition was 1.79% (inactive). For the molecule `Cc1ccc2occ(CC(=O)Nc3sc4c(c3C(=O)NCc3cccnc3)CCCC4)c2c1`, the inhibition was 20.7% (inactive). With `CCCCCCSc1ncnc2c1sc1nc(-c3ccccc3)c3c(c12)CC(C)(C)OC3` the figure was -5.24% (inactive); with `Nn1c(SCC(=O)Nc2ccccc2F)nnc1-c1n[nH]c2c1CCC2`, 7.87% (inactive); with `Cc1c(C)n(-c2cccnc2)c2ncn3nc(-c4ccccn4)nc3c12`, -3.69% (inactive). With `CCCN1CCN(c2ccc(C(=O)O)cc2NS(=O)(=O)c2cc(F)ccc2F)CC1` the figure was 84.9% (active); with `Cc1cc(C)nc(-n2nc(C)c(C#N)c2NC(=O)c2cccc(Cl)c2)n1`, 2.08% (inactive). As to `Cc1ccn2cc(-c3ccc(NS(=O)(=O)c4cc(C)c(C)cc4C)cc3)nc2n1`, the inhibition is 21.4% (inactive).

Take `Cc1cc(F)ccc1NC(=O)Cc1n[nH]c(Cc2ccccc2)n1`: the inhibition is 2.95% (inactive). Turning to `O=C(c1ccccc1)c1ccc(NC2CCCc3ccccc32)c([N+](=O)[O-])c1` (stereo unspecified), the inhibition was -7.98% (inactive).

On to `CN1CC(c2nc3ccccc3n2Cc2ccccc2)CC1=O` (stereo unspecified), for which the inhibition was -1.18% (inactive).

Regarding `Cc1cccc(C2=NC3(CCN(CC(=O)Nc4ccccc4C)CC3)NC2=O)c1`, the inhibition was -2.9% (inactive). With `O=C(Cc1c(Cl)cccc1Cl)NCc1cccc(C(F)(F)F)c1` the figure was 49.9% (active); with `CC(C)NS(=O)(=O)c1ccc(NC(=O)c2cccnc2)cc1`, 4.16% (inactive); with `COc1cccc(-c2noc(CN3CCCC3c3cc(OC)ccc3OC)n2)c1` (stereo unspecified), -12.7% (inactive). To `C[C@@H]1CCCCCCCCC[C@@H](OC(=O)CCC(=O)O)C(=O)/C=C/C(=O)O1` belongs -0.995% (inactive). For `COCCn1cnc2c1c(=O)n(CC(=O)Nc1c(C)cc(C)cc1C)c(=O)n2Cc1ccccc1`, the inhibition is 32.6% (active).

Turning to `CCN1CCn2c(-c3cnn(C)c3)cnc2C12CCN(S(=O)(=O)CC(C)C)CC2`, the inhibition was -29.1% (inactive).

Turning to `COc1nc2c(c(-c3ccc[nH]3)c1C#N)Cc1ccccc1-2`, the inhibition was -97.1% (inactive). Consider `COC(=O)c1cc2c(ccn2C)n1CC(=O)N1CCN(Cc2ccc3c(c2)OCO3)CC1`, for which the inhibition was 22.5% (inactive).

Consider `Cc1cccc(C(=O)Nc2ccc(-n3c(C)nc4ncccc4c3=O)cc2C)c1`, for which the inhibition was 5.93% (inactive). To `CC(C)CCNC(=O)C1(C)Cn2c(cc3ccccc32)C(=O)N1Cc1ccccc1F` (stereo unspecified) belongs 0.22% (inactive); to `O=C(NCc1ccc2c(c1)OCO2)c1cc2c(s1)CS(=O)(=O)C2`, 47.6% (active).

For `CCOc1ccccc1NC(=O)COc1cccc2c1OC(C)(C)C2`, the inhibition was 8.84% (inactive). For `Cc1ccc(-c2cc(C(F)F)n3ncc(C(=O)NCC(C)C)c3n2)cc1`, the inhibition was 25.9% (inactive). With `O=S(=O)(Cc1nnc(-c2cc(Cl)cc(Cl)c2)o1)c1ccc(Cl)cc1` the figure was 45.6% (active); with `CCC(=O)c1ccc(OCC(=O)Nc2ccc3nc(C)sc3c2)cc1`, -13% (inactive); with `O=C(COC(=O)CCc1nc2ccccc2c(=O)[nH]1)Nc1ccc(N2CCOCC2)cc1`, 2.83% (inactive). With `O=C(NC1CCN(Cc2ccccc2)CC1)c1cc2cn(C3CC3)cc2s1` the figure was 31.4% (active); with `CNc1cncc(C2CCCN2C(=O)Cc2ccc3c(c2)OCO3)n1` (stereo unspecified), -1.13% (inactive); with `Nc1cccc(C(=O)CC2(O)C(=O)N(CCc3ccccc3)c3ccccc32)c1` (stereo unspecified), -96.8% (inactive). With `CN1C(=O)C2(CCN(C(=O)c3ccccc3Cl)C2)c2ccccc21` (stereo unspecified) the figure was -3.42% (inactive); with `Cc1cc(-c2nnc(SCC(=O)Nc3ccc(Br)c(C)c3)n2N)n[nH]1`, 31% (active); with `Cc1nn2c(S(=O)(=O)Nc3cccc(F)c3C)c(C)nc2s1`, 19.1% (inactive). Consider `COc1cccc(S(=O)(=O)N2CCC(n3cnnc3C3CC3)CC2)c1`, for which the inhibition was 1.34% (inactive).

On to `COc1cccc(CNC(=O)c2cc3c(=O)n(C)ccc3n2C)c1`, for which the inhibition was -1.58% (inactive). Turning to `CC(C)(C)NC(=O)CSc1nc2[nH]c(=O)cc(O)c2s1`, the inhibition is -9.23% (inactive).

For `O=C1c2ccccc2-c2nnc(-c3ccc(Oc4ccccc4)cc3)cc21`, the inhibition was 14.8% (inactive). To `O=C(C1CCC1)N1CCCN(c2ccc([N+](=O)[O-])cn2)CC1` belongs -127% (inactive); to `Cc1ccc(F)cc1NC(=O)c1cnc(-c2ccccc2)nc1-c1ccncc1`, 12.2% (inactive); to `Cc1ccc(CCNCc2c(C(=O)O)n(C)c3ccccc23)cc1`, -1.77% (inactive). To `COc1cc(Cl)c(NC(=O)c2cc(-c3ccccn3)n[nH]2)c(OC)c1` belongs 49.3% (active); to `COc1ccc(-c2csc(N)n2)c(O)c1`, 3.16% (inactive); to `O=C(NCc1ccc2c(c1)OCO2)C1=CCN(Cc2ccccc2)CC1`, -26.8% (inactive). To `NC(=O)c1ccc(NC(=O)Cc2cc(-c3ccc(Cl)cc3)on2)cc1` belongs 62.4% (active); to `O=C(Cn1c(=O)n(Cc2ccc3c(c2)OCO3)c(=O)c2ccccc21)NCc1ccco1`, 8.11% (inactive).

Turning to `Cc1cc(=O)n(CC(=O)Nc2ccc3c(c2)OCO3)c2c1c(-c1ccccc1)nn2-c1ccccc1`, the inhibition was 67.9% (active).

With `Cc1ccc(Cn2nccc2NC(=O)c2cc(-c3ccccc3)on2)cc1`, the inhibition was 14.1% (inactive). With `O=C1CN(C(=O)CNc2ccccc2N2CCCC2=O)c2ccccc2N1`, the inhibition is 4.28% (inactive). With `CCOC(=O)c1cc2c(ccn2-c2ccc(F)cc2)n1Cc1ncc(C)c(OC)c1C` the figure was 3.2% (inactive). On to `Cc1cc(NC(=O)CSc2nccn2-c2ccc([N+](=O)[O-])cc2)no1`, for which the inhibition was -89.6% (inactive). `CCc1ccc(S(=O)(=O)NCC(O)COc2ccc(OC)cc2)cc1` (stereo unspecified): the inhibition was -1.1% (inactive). With `O=C(Cc1cccc(C(F)(F)F)c1)Nc1cccn2ncnc12` the figure was 2.29% (inactive). `CCOc1ccc(CNS(=O)(=O)c2cccc(-c3noc(C)n3)c2)cc1OC`: the inhibition is -8.47% (inactive).
